Assay [1] can be described thus: qHTS of pediatric cancer cell lines to identify multiple opportunities for drug repurposing: Primary screen for A673 cells (AID 1347092). Note: nearly all actives have a fitted effect of over 45% in size. Note: potency is the fitted concentration of half-maximal effect. An outline of the steps: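 A673 cells (500-1,000 cells/well in growth media) were pre-incubated 5 h at 37 degrees C, then exposed to compounds for 48 h. Viability was read as CellTiter-Glo luminescence; concentration-response curves came directly from the primary screen.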
Background: Quantitative high-throughput screening tests each substance at several concentrations.

The nature of assay [2]: qHTS of pediatric cancer cell lines to identify multiple opportunities for drug repurposing: Primary screen for SK-N-MC cells (AID 1347093). Note: potency is the fitted concentration of half-maximal effect. An outline of the steps:
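Metabolically active cells were quantified by ATP-dependent luminescence (CellTiter-Glo, 15 min at room temperature) following 48 h treatment. Cells had been plated at 500-1,000 per well and settled for 5 h beforehand.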

Assay [3] can be described thus: qHTS of pediatric cancer cell lines to identify multiple opportunities for drug repurposing: Primary screen for BT-37 cells (AID 1347094). Note: potency is the fitted concentration of half-maximal effect. An outline of the steps: (§1)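 CRCs from 8- or 11-point titrations (lowest final 0.59 nM NPC, 0.78 nM MIPE). Cell viability: CellTiter-Glo after 48 h incubation, 15 min room-temperature development, luminescence imaging.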
Assay [4] is described as follows: qHTS of pediatric cancer cell lines to identify multiple opportunities for drug repurposing: Primary screen for NB-EBc1 cells (AID 1347095). Note: potency is the fitted concentration of half-maximal effect. An outline of the steps:
as §1

Assay [5] can be described thus: qHTS of pediatric cancer cell lines to identify multiple opportunities for drug repurposing: Primary screen for U-2 OS cells (AID 1347096). Note: nearly all actives have a fitted effect of over 50% in size. An outline of the steps: (§2)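 Viability after 48 h compound treatment at 37C, 500-1,000 cells/well, read as ATP luminescence with CellTiter-Glo. Primary screens used 11-point (MIPE, 0.78 nM-46 µM) or 8-point (NPC, 0.59 nM-46 µM) final concentrations; follow-up screens used 11-point dilutions.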

Assay [6] in a line: qHTS of pediatric cancer cell lines to identify multiple opportunities for drug repurposing: Primary screen for Saos-2 cells (AID 1347097). Note: nearly all actives have a fitted effect of over 40% in size. Note: potency is the fitted concentration of half-maximal effect. An outline of the steps: as §1
The nature of assay [7]: qHTS of pediatric cancer cell lines to identify multiple opportunities for drug repurposing: Primary screen for SK-N-SH cells (AID 1347098).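 Note: DMSO served as neutral control and bortezomib at 2.3 µM as positive control; nearly all actives have a fitted effect of over 65% in size.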 An outline of the steps:
(§3)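 Cells (500-1,000/well) rested 5 h, then received compounds for 48 h; metabolically active cells were measured by CellTiter-Glo luminescence. Final concentrations spanned up to 46 µM (MIPE, 11-point) or 0.59 nM-46 µM (NPC, 8-point) in primary screens, 11-point in follow-ups.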

Assay [8] can be described thus: qHTS of pediatric cancer cell lines to identify multiple opportunities for drug repurposing: Primary screen for NB1643 cells (AID 1347099). Note: nearly all actives have a fitted effect of over 50% in size. Note: potency is the fitted concentration of half-maximal effect. An outline of the steps: as §1
The nature of assay [9]: qHTS of pediatric cancer cell lines to identify multiple opportunities for drug repurposing: Primary screen for LAN-5 cells (AID 1347100). Note: potency is the fitted concentration of half-maximal effect. An outline of the steps:
as §2

A short description of assay [10]: qHTS of pediatric cancer cell lines to identify multiple opportunities for drug repurposing: Primary screen for BT-12 cells (AID 1347101). Note: nearly all actives have a fitted effect of over 25% in size. Note: potency is the fitted concentration of half-maximal effect. An outline of the steps: as §3

Values joined by “and” are separate entries in the source; they are usually repeats but may differ in a detail not shown here. Identical values can stand only once. Results filed as inconclusive are left out. Active and inactive are the calls of the source. Calls come from the whole dose curve; as a rule, active = well fitted curve in the direction sought with a large enough effect; inconclusive = small, poorly fitted or top-dose-only effect, or another doubt; inactive = no such curve, though single readings can be large; an effect the other way counts as inactive or inconclusive.

The values that follow come from PubChem BioAssay (NCATS).

As for `CN1CCN(c2c(F)cc3c(=O)c(C(=O)O)cn(CCF)c3c2F)CC1`, the Potency entry in assay [1], in assay [2], in assay [3], in [4], in assay [5] and in assay [6] was “inactive” in each case. In addition, the Potency result in assay [7], in assay [8], in assay [9] and in assay [10] was “inactive” throughout.

Consider `COC(c1ccccc1)(c1ccccc1)[C@H](Oc1nc(C)cc(C)n1)C(=O)O`, for which the Potency result in [1], in assay [2], in assay [3], in [4], in assay [5] and in [6] was “inactive” each time. Moreover, the Potency result in assay [7], in assay [8] and in assay [9] was “inactive” in each case.

On to `COc1cc([C@@H]2c3cc4c(cc3[C@H](O)[C@H]3COC(=O)[C@H]23)OCO4)cc(OC)c1OC`, for which the Potency in [1] is 84.1 nM (active) and 1 nM (active); in [2], 53.1 nM (active) and 1 nM (active); in [3], 69.2 nM (active) and 1 nM (active); in assay [4], 8.4 nM (active) and 1 nM (active); in assay [6] it was 33.5 nM (active) and 2.64 µM (active); in assay [8] it was 0.0596 µM (active). The Potency in assay [9] is 7.5 nM (active) and 1 nM (active); in assay [10], 55 nM (active) and 1.9 nM (active). Further, the Potency result in [5] and in assay [7] was “inactive” each time.

In the case of `Cc1noc(NS(=O)(=O)c2ccc(N)cc2)c1C`, the Potency entry in assay [1], in [2], in [3], in [4], in assay [5] and in assay [6] was “inactive” in each case. Besides, the Potency result in assay [7], in assay [8], in assay [9] and in [10] was “inactive” in each case.

`CC(C)OC(=O)C(C(=O)OC(C)C)=C1SC=CS1`: the Potency result in assay [1], in [2], in assay [3], in assay [4], in assay [5] and in assay [6] was “inactive” throughout. In addition, the Potency entry in [7], in assay [8] and in [9] was “inactive” throughout.

For `COCCCOc1cc(C[C@@H](C[C@H](N)[C@@H](O)C[C@H](C(=O)NCC(C)(C)C(N)=O)C(C)C)C(C)C)ccc1OC`, the Potency entry in assay [1], in assay [2], in [3], in assay [4], in assay [5] and in assay [6] was “inactive” throughout. Moreover, the Potency result in assay [7], in assay [8] and in assay [9] was “inactive” throughout.

Regarding `CCn1cc(C(=O)O)c(=O)c2cc(F)c(N3CCN(C)CC3)cc21`, the Potency result in assay [1], in assay [2], in assay [3], in assay [4], in [5] and in assay [6] was “inactive” in each case. Moreover, the Potency result in assay [7], in [8] and in [9] was “inactive” throughout.

Take `COc1cc(NS(=O)(=O)c2ccc(N)cc2)nc(OC)n1`: the Potency entry in assay [1], in assay [2], in assay [3], in assay [4], in assay [5] and in assay [6] was “inactive” in each case. The Potency entry in assay [7], in assay [8], in assay [9] and in assay [10] was “inactive” each time.

As to `Cc1onc(-c2ccccc2Cl)c1C(=O)N[C@@H]1C(=O)N2[C@@H]1SC(C)(C)[C@@H]2C(=O)O`, the Potency entry in [1], in assay [2], in assay [3], in [4], in assay [5] and in [6] was “inactive” throughout. Moreover, the Potency result in assay [7], in assay [8] and in assay [9] was “inactive” each time.

In the case of `Nc1ccc(S(=O)(=O)Nc2ccccn2)cc1`, the Potency result in assay [1], in assay [2], in assay [3], in assay [4], in assay [5] and in assay [6] was “inactive” each time. Further, the Potency entry in [7], in assay [8] and in assay [9] was “inactive” each time.

Take `CNNCc1ccc(C(=O)NC(C)C)cc1`: the Potency entry in [1], in assay [2], in [3], in [4], in assay [5] and in [6] was “inactive” throughout. Further, the Potency result in [7], in assay [8] and in assay [9] was “inactive” throughout.

Turning to `O=C(O)CSCC(=O)NC1CCSC1=O` (centres undefined), the Potency entry in [1], in assay [2], in assay [3], in assay [4], in assay [5] and in [6] was “inactive” each time. The Potency result in assay [7] and in [8] was “inactive” throughout.

For `COc1ccccc1OCC(O)COC(N)=O` (centres undefined), the Potency result in assay [1], in [2], in assay [3], in [4], in assay [5] and in [6] was “inactive” each time. In addition, the Potency entry in [7], in assay [8], in assay [9] and in assay [10] was “inactive” in each case.

Regarding `Cn1c(=O)c2c(ncn2CC(O)CO)n(C)c1=O` (centres undefined), the Potency result in assay [1], in assay [2], in [3], in assay [4], in [5] and in [6] was “inactive” throughout. Also, the Potency entry in assay [7], in assay [8], in assay [9] and in [10] was “inactive” throughout.

As for `CC(C)C1CCC(C(=O)N[C@H](Cc2ccccc2)C(=O)O)CC1` (some centres undefined), the Potency result in assay [1], in assay [2], in assay [3], in assay [4], in assay [5] and in assay [6] was “inactive” in each case. For the same compound, the Potency result in assay [7], in assay [8] and in [9] was “inactive” throughout.

Regarding `O=C(O)CCn1c2c(c3ccccc31)C[C@H](NS(=O)(=O)c1ccc(F)cc1)CC2`, the Potency entry in assay [1], in [2], in [3], in assay [4], in [5] and in assay [6] was “inactive” each time. Further, the Potency entry in assay [7], in [8], in assay [9] and in [10] was “inactive” throughout.

For `CCn1cc(C(=O)O)c(=O)c2cc(F)c(N3CCNCC3)nc21`, the Potency result in assay [1], in assay [2], in assay [3], in [4], in [5] and in assay [6] was “inactive” each time. Moreover, the Potency result in assay [7], in assay [8], in assay [9] and in [10] was “inactive” throughout.

Turning to `COc1ccc(-c2ccc3cc(C(=O)O)ccc3c2)cc1C12CC3CC(CC(C3)C1)C2`, the Potency entry in assay [1], in assay [3], in assay [5], in [7], in assay [8] and in assay [10] was “inactive” each time. Also, the Potency in [2] is 668 nM (active) and 1.05 µM (active); in assay [4], 2.35 µM (active); in assay [6], 18.7 µM (active).
